Read-out in experiment [1]: C-C motif chemokine 2 (Homo sapiens) (UniProt P13500)
Description: BSK_KF3CT_MCP1: BioMAP Diversity Plus: KF3CT Assay for Monocyte Chemoattractant Protein 1 (MCP1/CCL2) Biomarker Activity (AID 2283073). The following applies: primary human keratinocytes with fibroblasts; actives raise or lower the signal. In short, it runs like this:
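Biomarker MCP-1 is measured by ELISA in primary human keratinocytes co-cultured with foreskin fibroblasts, 24 h after chemical treatment; DMSO serves as the negative control and activity baseline.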

Read-out in experiment [2]: Matrix Metallopeptidase 9 (MMP9), MMP9 (gene 4318)
Description: BSK_KF3CT_MMP9: BioMAP Diversity Plus: KF3CT Assay for Matrix Metallopeptidase 9 (MMP9) Biomarker Activity (AID 2283074).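 As to AC50: MMP9 protein level quantified by ELISA in the co-culture.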 The following applies: primary human keratinocytes with fibroblasts; actives raise or lower the signal. Summed up: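 Human keratinocyte and foreskin fibroblast co-culture exposed to chemicals for 24 h; MMP9 biomarker measured by ELISA, bidirectional fitting relative to DMSO; cytotoxicity tracked by SRB total protein staining in parallel cultures.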

Read-out in experiment [3]: urokinase plasminogen activator (uPA), PLAU (gene 5328)
Kind of experiment: BSK_KF3CT_uPA: BioMAP Diversity Plus: KF3CT Assay for urokinase plasminogen activator (uPA) Biomarker Activity (AID 2283075). The following applies: primary human keratinocytes with fibroblasts; actives raise or lower the signal. Summed up:
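Primary human keratinocyte/foreskin fibroblast co-culture exposed to chemical; uPA measured by ELISA at 24 h. Bidirectional fit versus DMSO, with parallel SRB total-protein staining for cytotoxicity.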

Read-out in experiment [4]: CD40, CD40 (gene 958)
Description: BSK_LPS_CD40: BioMAP Diversity Plus: LPS Assay for CD40 Biomarker Activity (AID 2283076). As to conditions: primary human HUVEC with PBMC; actives raise or lower the signal. In short, it runs like this: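 Using a multiplexed primary human co-culture (umbilical vein endothelium plus PBMC), CD40 was read by ELISA 24 h after dosing, with cytotoxicity tracked by sulforhodamine B staining of parallel cultures and activity fitted bidirectionally versus DMSO.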

Read-out in experiment [5]: E-selectin (Homo sapiens) (UniProt P16581)
Description: BSK_LPS_Eselectin: BioMAP Diversity Plus: LPS Assay for Eselectin Biomarker Activity (AID 2283077). As to conditions: primary human HUVEC with PBMC; actives raise or lower the signal. Summed up:
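Dose chemical onto LPS-driven HUVEC/PBMC co-culture; after 24 h, run ELISA for E-selectin; fit up- and down-going responses relative to DMSO control.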

Read-out in experiment [6]: Interleukin-8 (IL8), CXCL8 (gene 3576)
Description: BSK_LPS_IL8: BioMAP Diversity Plus: LPS Assay for Interleukin-8 (IL8) Biomarker Activity (AID 2283078). As to conditions: primary human HUVEC with PBMC; actives raise or lower the signal. In short, it runs like this:
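In this LPS system, chemical-treated human umbilical vein endothelium/PBMC co-cultures were harvested at 24 h for IL-8 ELISA.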

Experiment [7] in a line: BSK_LPS_SRB: Viability Assessment in the BioMAP Diversity Plus: LPS Assay (AID 2283079).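 Also: total protein by sulforhodamine B absorbance as a cytotoxicity measure; measured one day after compound addition; fitted in both directions against DMSO so loss or gain of signal counts.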 The following applies: primary human HUVEC with PBMC. Summed up:
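Cytotoxicity endpoint in human endothelial–PBMC co-culture: 24 h exposure, then SRB (0.1%) staining, 560 nm read.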

Read-out in experiment [8]: Interleukin-1 alpha (IL1a), IL1A (gene 3552)
Description: BSK_LPS_IL1a: BioMAP Diversity Plus: LPS Assay for Interleukin-1 alpha (IL1a) Biomarker Activity (AID 2283080). The following applies: primary human HUVEC with PBMC; actives raise or lower the signal. In short, it runs like this:
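Primary human HUVEC and PBMC co-culture stimulated with LPS is dosed and harvested at 24 h. Both increases and decreases in ELISA-measured IL-1a are scored relative to DMSO.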

Read-out in experiment [9]: Monocyte Chemoattractant Protein-1 (MCP1), CCL2 (gene 6347)
Kind of experiment: BSK_LPS_MCP1: BioMAP Diversity Plus: LPS Assay for Monocyte Chemoattractant Protein-1 (MCP1) Biomarker Activity (AID 2283081).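 As to AC50: secreted MCP-1 protein quantified by ELISA in culture supernatant.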 As to conditions: primary human HUVEC with PBMC; actives raise or lower the signal. In short, it runs like this:
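Values derive from bidirectional fitting against DMSO of ELISA-measured MCP-1 in a human primary endothelial and mononuclear cell co-culture, 24 h after chemical addition under LPS activation.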

A short description of experiment [10]: BSK_LPS_PGE2: BioMAP Diversity Plus: LPS Assay for Prostaglandin E2 (PGE2) Biomarker Activity (AID 2283082).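 As to AC50: secreted prostaglandin E2 measured by ELISA in LPS-stimulated co-culture.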 The following applies: primary human HUVEC with PBMC; actives raise or lower the signal. In short, it runs like this:
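HUVEC plus human PBMC co-culture stimulated with LPS; secreted PGE2 quantified by ELISA 24 h after chemical dosing. Activity fitted bidirectionally against DMSO baseline; parallel SRB staining (0.1% SRB after 10% TCA fixation, 560 nm) flags overt cytotoxicity.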

Read-out in experiment [11]: Macrophage colony-stimulating factor (MCSF), CSF1 (gene 1435)
Description: BSK_LPS_MCSF: BioMAP Diversity Plus: LPS Assay for Macrophage colony-stimulating factor (MCSF) Biomarker Activity (AID 2283083). As to conditions: primary human HUVEC with PBMC; actives raise or lower the signal. Summed up: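 Bidirectional fit versus DMSO of ELISA-measured M-CSF in co-cultured human umbilical vein endothelial cells and PBMC, sampled 24 h after dosing.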

Read-out in experiment [12]: Tissue Factor, F3 (gene 2152)
Description: BSK_LPS_TissueFactor: BioMAP Diversity Plus: LPS Assay for Tissue Factor Biomarker Activity (AID 2283084). The following applies: primary human HUVEC with PBMC; actives raise or lower the signal. Summed up:
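Read-out: CD142 ELISA, 24 h. System: LPS-driven human endothelial/PBMC co-culture. Analysis: up- or down-signal fitted against DMSO.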

Read-out in experiment [13]: Tumor necrosis factor (Homo sapiens) (UniProt P01375)
Kind of experiment: BSK_LPS_TNFa: BioMAP Diversity Plus: LPS Assay for Tumour Necrosis Factor alpha (TNFa) Biomarker Activity (AID 2283085). The following applies: primary human HUVEC with PBMC; actives raise or lower the signal. In short, it runs like this: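 Human umbilical vein endothelial cells co-cultured with PBMC and stimulated with LPS. TNFa was measured by ELISA 24 h after chemical dosing, fitted bidirectionally relative to DMSO.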

Read-out in experiment [14]: Vascular cell adhesion molecule 1 (VCAM1), VCAM1 (gene 7412)
Description: BSK_LPS_VCAM1: BioMAP Diversity Plus: LPS Assay for Vascular cell adhesion molecule 1 (VCAM1) Biomarker Activity (AID 2283086). As to conditions: primary human HUVEC with PBMC; actives raise or lower the signal. Summed up:
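Human umbilical vein endothelial cells co-cultured with PBMC and stimulated with LPS; VCAM-1 measured by ELISA 24 h after dosing. Bidirectional curve fitting against DMSO baseline; cytotoxicity tracked in parallel by SRB total-protein staining.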

Read-out in the next experiment: CD38, CD38 (gene 952)
Kind of experiment: BSK_SAg_CD38: BioMAP Diversity Plus: SAg Assay for CD38 Biomarker Activity (AID 2283087). As to conditions: primary human HUVEC with PBMC; actives raise or lower the signal. Summed up: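 Human HUVEC plus PBMC co-culture stimulated with superantigen; CD38 measured by ELISA 24 h after chemical dosing. Fluorescence read-out, bidirectional fit against DMSO; cytotoxicity tracked in parallel by SRB and Alamar Blue.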

Read-out in experiment [15]: CD40, CD40 (gene 958)
Kind of experiment: BSK_SAg_CD40: BioMAP Diversity Plus: SAg Assay for CD40 Biomarker Activity (AID 2283088). As to conditions: primary human HUVEC with PBMC; actives raise or lower the signal. Summed up: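 Endpoint derived by fitting increases or decreases versus DMSO controls. CD40 is detected by fluorescence ELISA in a human vascular co-culture of endothelium and PBMC at 24 h.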

Read-out in a further experiment: CD69, CD69 (gene 969)
Description: BSK_SAg_CD69: BioMAP Diversity Plus: SAg Assay for CD69 Biomarker Activity (AID 2283089).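 As to AC50: cell surface CD69 protein quantified by ELISA with fluorescence detection.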 As to conditions: primary human HUVEC with PBMC; actives raise or lower the signal. Summed up: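 Values derive from bidirectional fitting relative to DMSO vehicle. Cells: umbilical vein endothelium plus peripheral blood mononuclear cells, treated 24 h before fluorescent ELISA for CD69.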

Read-out in experiment [16]: Monocyte Chemoattractant Protein-1 (MCP1), CCL2 (gene 6347)
Kind of experiment: BSK_SAg_MCP1: BioMAP Diversity Plus: SAg Assay for Monocyte Chemoattractant Protein-1 (MCP1) Biomarker Activity (AID 2283090). As to conditions: primary human HUVEC with PBMC; actives raise or lower the signal. In short, it runs like this:
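MCP-1 levels in the endothelial–PBMC SAg co-culture were quantified by ELISA at 24 h post-dosing; both increases and decreases versus DMSO scored. Cytotoxicity monitored by SRB total protein in parallel cultures.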

Read-out in experiment [17]: E-selectin (Homo sapiens) (UniProt P16581)
Description: BSK_SAg_Eselectin: BioMAP Diversity Plus: SAg Assay for Eselectin Biomarker Activity (AID 2283091). As to conditions: primary human HUVEC with PBMC; actives raise or lower the signal. In short, it runs like this:
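Endpoint values derive from bidirectional fitting relative to DMSO, using ELISA-measured E-selectin in a human vascular co-culture (umbilical vein endothelium plus PBMC) sampled 24 h after dosing.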

Read-out in experiment [18]: Monokine induced gamma interferon (MIG), CXCL9 (gene 4283)
Description: BSK_SAg_MIG: BioMAP Diversity Plus: SAg Assay for Monokine induced gamma interferon (MIG) Biomarker Activity (AID 2283092). As to conditions: primary human HUVEC with PBMC; actives raise or lower the signal. Summed up: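 Values reflect bidirectional fitting of ELISA-measured MIG against DMSO vehicle, taken 24 h after dosing of a co-culture of human umbilical vein endothelial cells and peripheral blood mononuclear cells.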

The text below walks through data of PubChem BioAssay (EPA / NIEHS).

Each structure is given as a SMILES string. Calls of active or inactive are those of the source. The calls were made as follows: active = hit-call score of the fitted dose curve at least 0.9, where 1 is the maximum; inactive = score below 0.9.

Usually AC50 stands for the midpoint of the concentration-response curve, whichever way the signal moves.

Tumor necrosis factor (Homo sapiens), sequence (P01375 whole entry, looked up): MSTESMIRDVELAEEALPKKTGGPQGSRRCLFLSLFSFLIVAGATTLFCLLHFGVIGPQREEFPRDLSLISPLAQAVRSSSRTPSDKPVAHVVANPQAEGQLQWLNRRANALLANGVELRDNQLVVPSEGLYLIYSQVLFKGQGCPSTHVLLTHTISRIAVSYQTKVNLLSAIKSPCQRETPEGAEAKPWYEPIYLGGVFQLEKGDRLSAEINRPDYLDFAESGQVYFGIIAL
E-selectin (Homo sapiens), sequence (P16581 whole entry, looked up): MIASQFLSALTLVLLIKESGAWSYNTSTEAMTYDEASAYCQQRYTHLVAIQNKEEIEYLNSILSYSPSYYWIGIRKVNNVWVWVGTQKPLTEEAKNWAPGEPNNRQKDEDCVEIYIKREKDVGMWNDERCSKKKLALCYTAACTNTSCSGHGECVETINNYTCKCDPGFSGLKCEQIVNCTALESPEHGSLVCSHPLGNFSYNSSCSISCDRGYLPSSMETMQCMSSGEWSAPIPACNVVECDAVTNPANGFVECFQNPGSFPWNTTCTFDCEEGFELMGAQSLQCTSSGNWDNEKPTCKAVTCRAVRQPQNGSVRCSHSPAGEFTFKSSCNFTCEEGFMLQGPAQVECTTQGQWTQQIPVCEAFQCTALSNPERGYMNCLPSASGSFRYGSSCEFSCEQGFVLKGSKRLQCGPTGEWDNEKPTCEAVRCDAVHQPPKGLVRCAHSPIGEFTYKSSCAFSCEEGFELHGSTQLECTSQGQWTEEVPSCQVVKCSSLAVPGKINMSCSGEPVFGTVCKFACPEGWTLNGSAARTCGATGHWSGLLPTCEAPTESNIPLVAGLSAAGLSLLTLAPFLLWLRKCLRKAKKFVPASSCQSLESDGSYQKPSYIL

As for `O=C1O[C@H]([C@@H](O)CO)C(O)=C1O`, the outcome in experiment [1] was “inactive”; in experiment [2] it was “inactive”; in experiment [3], “inactive”; with CD40, CD40 (gene 958) [4] it was “inactive”; in experiment [5] it was “inactive”; in [6], “inactive”. Also, the result in [7], in [8], in experiment [9], in [10], in experiment [11] and in [12] was inactive. Further, the outcome in [13] is “inactive”; in experiment [14] it was “inactive”; with CD38, CD38 (gene 952), “inactive”; with CD40, CD40 (gene 958) [15], “inactive”; with CD69, CD69 (gene 969) it was “inactive”; in experiment [16], “inactive”. The outcome in experiment [17] and in experiment [18] was inactive.

For `O=C(OCCCCCCOC(=O)c1ccccc1)c1ccccc1`, the outcome in experiment [1] is “inactive”; in experiment [2], “inactive”; in [3], “inactive”; in the experiment with CD40, CD40 (gene 958) [4] it was “inactive”; in [5], “inactive”; in experiment [6], “inactive”. Also, the outcome in experiment [7], in [8], in experiment [9], in experiment [11], in experiment [12] and in experiment [14] was inactive. Also, the outcome with CD38, CD38 (gene 952) was “inactive”; with CD40, CD40 (gene 958) [15] it was “inactive”; with CD69, CD69 (gene 969), “inactive”; in [16] it was “inactive”; in experiment [17], “inactive”. The AC50 in [10] was 32.4 µM (active); in [13] it was 4.86 µM (active).

Regarding `CN(C)C(=O)C1(N2CCCCC2)CCN(CC[C@@]2(c3ccc(Cl)c(Cl)c3)CN(C(=O)c3ccccc3)CCO2)CC1`, the AC50 was 35 µM (active) in [1]; 25.5 µM (active) in [2]; 32.1 µM (active) in experiment [3]; 16.8 µM (active) with CD40, CD40 (gene 958) [4]; 29.2 µM (active) in experiment [5]; 25.7 µM (active) in experiment [6]. The AC50 in [7] was 18.9 µM (active); in [8] it was 18.9 µM (active); in [9], 25.2 µM (active); in experiment [11] it was 20.8 µM (active); in [12], 31.2 µM (active); in experiment [13], 35.4 µM (active). The AC50 in experiment [14] is 26.6 µM (active); in the experiment with CD38, CD38 (gene 952), 21.3 µM (active); in the experiment with CD40, CD40 (gene 958) [15], 18.9 µM (active); in the experiment with CD69, CD69 (gene 969), 16.5 µM (active); in experiment [16], 22.2 µM (active); in experiment [17], 28.3 µM (active). In addition, the AC50 in experiment [18] was 31.7 µM (active). The result in experiment [10] was inactive.
